According to PubChem BioAssay:

Target: Alpha-2C adrenergic receptor (Homo sapiens) (UniProt P18825)
Assay: compounds altering alpha2C-coupled GIRK flux – cell-based, HEK293 alpha2C/GIRK1/2, thallium flux, primary screen (AID 624);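 also: slope of fluorescence ratio to pre-addition baseline per second over 15 to 24 s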
Details: thallium flux BTC fluorescence, at 10 µM, actives lie on both sides;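 active = fluorescence slope after compound addition differing from the mean of all screened samples at 99.7% confidence, in either direction; inactive = the rest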

Chain of Alpha-2C adrenergic receptor (Homo sapiens) (P18825 whole entry, looked up): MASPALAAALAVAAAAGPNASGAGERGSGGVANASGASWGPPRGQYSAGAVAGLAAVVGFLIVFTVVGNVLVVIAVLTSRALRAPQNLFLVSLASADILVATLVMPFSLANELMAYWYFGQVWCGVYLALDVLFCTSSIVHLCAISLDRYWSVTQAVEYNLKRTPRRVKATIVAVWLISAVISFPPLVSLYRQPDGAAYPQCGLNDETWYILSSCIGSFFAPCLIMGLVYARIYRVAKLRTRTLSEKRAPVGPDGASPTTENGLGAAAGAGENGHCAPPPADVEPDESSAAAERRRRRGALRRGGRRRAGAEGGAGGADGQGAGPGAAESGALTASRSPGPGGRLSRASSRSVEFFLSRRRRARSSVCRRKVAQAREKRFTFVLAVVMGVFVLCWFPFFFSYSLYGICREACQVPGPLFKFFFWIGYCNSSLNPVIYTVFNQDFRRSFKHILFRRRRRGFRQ

slope, inactive:
Cc1ccc(-c2nnc3c4ccccc4c(C)nn23)cc1S(=O)(=O)N1CCN(C)CC1 0.00436
CCN(CC)CCCNC1CCS(=O)(=O)C1 (centres undefined) 0.00536
CN(C)CCCN1C(=O)c2oc3ccc(Cl)cc3c(=O)c2C1c1cccnc1 (centres undefined) 0.00766
COc1ccc(CCn2c(-c3ccco3)nc3ccccc3c2=O)cc1OC 0.00555
O=C(CSc1nnc(-c2ccccc2)o1)N1CCc2ccccc2C1 0.00577
Cc1ccccc1NS(=O)(=O)c1cc(C(=O)N2CCCC2)ccc1C 0.00473
Nc1c(C(=O)NCc2ccco2)nnn1Cc1ccccc1 0.00354
O=C(NCC(c1cccnc1)N1CCN(c2ccc(F)cc2)CC1)OCc1ccccc1 (centres undefined) 0.00599
CCc1nnc(NC(=O)c2ccc(S(=O)(=O)NCC(C)C)cc2)s1 0.00682
O=C(CCNS(=O)(=O)c1ccc(Br)s1)N1CCCCC1 0.00623
CCCn1c(SCC(=O)NC(C)(C)C)nnc1C(C)C 0.00641
CC(CN1CCCCC1)OC(=O)c1ccc2c(c1)OCO2 (centres undefined) 0.00425
CC(C)(C)NC(=O)Cn1nnnc1-c1nonc1N 0.00302
CC1(C)CC(=O)C(C=NCc2ccc3c(c2)OCO3)=C(O)C1 0.00553
CN1CCN(c2nc(-c3ccncc3)nc3ccccc23)CC1 0.00562
COc1ccc(S(=O)(=O)NCc2ccc(C(=O)O)cc2)cc1 0.0062
COc1ccc(CC(=O)Nc2ccc(OC)c(NC(=O)c3ccco3)c2)cc1 0.00901
COc1ccc(NC(=O)C23CCC(C)(C(=O)C2)C3(C)C)cc1 (centres undefined) 0.00539
Cc1ccc(-c2nc3cc(N)ccc3o2)cc1 0.00542
COc1cccc(C(=O)Nc2ccc(NC(C)=O)cn2)c1 0.00617
Cc1cnc(C(=O)Nc2ccc(N3CCN(C(=O)OC(C)(C)C)CC3)cc2)cn1 0.00617
O=C(CSc1nnnn1C1CCCC1)NCc1ccc2c(c1)OCO2 0.00594
CCC(C)(C(=O)NC1CCCC1)N(Cc1cccs1)C(=O)Cc1cccs1 (centres undefined) 0.00631
CCOc1ccc2c(c1)n(CO)c(=S)n2CO 0.00378
CCn1c(CSc2nnc(-c3cccnc3)n2-c2ccccc2C)nc2cc(C(=O)O)ccc21 0.00507
CCOC(=O)NC(=O)CSc1nnnn1-c1ccc(Cl)cc1 0.00637
Nn1cc(-c2ccccc2)nc1SCC(=O)N1CCN(S(=O)(=O)c2ccccc2)CC1 0.00477
COC(=O)C1=C(N)Oc2cc(C)n(Cc3ccncc3)c(=O)c2C1c1cccnc1 (centres undefined) 0.00483
COC(=O)C1CCN(C(=O)CN2C(=O)NC(CCc3ccccc3)C2=O)CC1 (centres undefined) 0.00516
O=C(CSc1nnc(C2COc3ccccc3O2)o1)N1CCCc2ccccc21 (centres undefined) 0.00363
CN(C)S(=O)(=O)N1CCN(C(=O)N(c2ccccc2)c2ccccc2)CC1 0.00704
COCC(C)NC(=O)CCS(=O)(=O)c1nc(-c2ccc(OC)cc2)cc(C(F)(F)F)n1 (centres undefined) 0.00386
O=C(NCc1cccnc1)c1ccc(Cl)c(Cl)c1 0.00439
CCN(CC)CCOC(=O)c1cccc(OC)c1 0.00412
CN1CCN(c2ncnc3c2cnn3-c2ccc(Cl)cc2)CC1 0.00771
NC(=O)C1CCN(C(=O)c2cc3n(n2)C(C(F)(F)F)CC(c2ccco2)N3)CC1 (centres undefined) 0.00594
CC(C)(C)c1ccc2c(c1)OCC(C(=O)O)O2 (centres undefined) 0.00589
Cc1cc(C)c2c(n1)nn1c(NCCCN3CCOCC3)cc(C)nc21 0.00545
Cc1n[nH]c(C)c1N1C(=O)c2cccc3cc(Br)cc(c23)C1=O 0.00408
